Laboratory results taken from ChEMBL document CHEMBL3988442, “University of Dundee, Small-Polar-MMV Screening Library” (2021).
For some assays here: Entries with a potency or affinity are not part of this list.

What follows are compounds tested against T1, Ubiquitin-activating enzyme e1, putative (Leishmania donovani (strain BPK282A1)) (UniProt E9BSI1) (assay: Leishmania donovani Ubiquitin Activating Enzyme (LdE1)). Settings: 30 µM.
T1 sequence (whole entry): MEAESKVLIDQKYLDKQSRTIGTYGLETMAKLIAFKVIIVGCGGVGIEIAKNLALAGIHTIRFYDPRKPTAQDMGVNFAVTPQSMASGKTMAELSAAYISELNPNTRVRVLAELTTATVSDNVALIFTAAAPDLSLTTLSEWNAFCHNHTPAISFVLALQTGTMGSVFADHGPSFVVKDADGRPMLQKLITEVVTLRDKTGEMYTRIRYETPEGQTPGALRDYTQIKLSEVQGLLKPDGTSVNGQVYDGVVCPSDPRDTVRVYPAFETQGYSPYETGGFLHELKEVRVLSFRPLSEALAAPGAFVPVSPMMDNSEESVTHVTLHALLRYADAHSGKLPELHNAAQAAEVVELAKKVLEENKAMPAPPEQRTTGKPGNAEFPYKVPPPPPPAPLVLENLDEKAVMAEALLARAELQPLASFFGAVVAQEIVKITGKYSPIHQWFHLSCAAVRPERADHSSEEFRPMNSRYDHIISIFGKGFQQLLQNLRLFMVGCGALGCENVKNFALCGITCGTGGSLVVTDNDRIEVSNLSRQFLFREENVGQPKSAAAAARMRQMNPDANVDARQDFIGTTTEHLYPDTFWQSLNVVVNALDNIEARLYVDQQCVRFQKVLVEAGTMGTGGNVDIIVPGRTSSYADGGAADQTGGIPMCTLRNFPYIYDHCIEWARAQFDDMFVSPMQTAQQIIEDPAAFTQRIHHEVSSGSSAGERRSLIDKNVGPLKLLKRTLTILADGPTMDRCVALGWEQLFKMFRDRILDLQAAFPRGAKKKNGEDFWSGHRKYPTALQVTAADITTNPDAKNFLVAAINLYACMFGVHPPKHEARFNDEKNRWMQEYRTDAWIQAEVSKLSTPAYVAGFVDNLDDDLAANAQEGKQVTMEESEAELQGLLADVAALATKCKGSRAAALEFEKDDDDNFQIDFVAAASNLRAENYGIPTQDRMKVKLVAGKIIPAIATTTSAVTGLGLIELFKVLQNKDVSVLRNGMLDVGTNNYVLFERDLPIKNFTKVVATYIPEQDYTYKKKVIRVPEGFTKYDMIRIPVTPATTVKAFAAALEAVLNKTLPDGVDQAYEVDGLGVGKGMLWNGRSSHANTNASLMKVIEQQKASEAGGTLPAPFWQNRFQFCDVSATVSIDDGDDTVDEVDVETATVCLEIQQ
Format: functional
Parameters: scale not given: direction of the effect not stated beside the values

| SMILES | Percent Effect |
| --- | --- |
| COCCn1ccc(NC(=O)Nc2cccnc2)n1 | 0% |
| CCN(C(=O)CCCOc1ccccc1F)c1ccncc1 | 18.4% |
| O=C(NC1CC1)[C@@H]1CCO[C@@H]2CCN(C3CCOCC3)C[C@@H]21 | 2.6% |
| Cc1nc(C)n(CC2CCCN(c3ncnc4sccc34)C2)n1 (stereo not given) | 13.5% |
| Cc1nn(C)c(Cl)c1C1CCCN1C(=O)c1cc(Cl)c[nH]1 (stereo not given) | 2.7% |
| COc1c(C2CCCN2Cc2csc(C(C)C)n2)c(C)nn1C (stereo not given) | 18.2% |
| CNc1cncc(C2CCCN2Cc2ccccn2)n1 (stereo not given) | -4.05% |
| CC(=O)Nc1nc(C(=O)N2CCCC2Cn2cc(C)cn2)cs1 (stereo not given) | 10.4% |
| O=C(NCCN1CCCCCC1=O)c1ccn(-c2ccc(F)cc2)n1 | 13.5% |
| O=C(NCCCn1cccn1)N1CCCC1c1ccncc1 (stereo not given) | 2.67% |
| CC(C)c1nnc(NC(=O)NCc2ccnc(N(C)C)c2)s1 | 8.86% |
| CC(NC(=O)N(C)Cc1ccc(Cl)s1)c1ccccn1 (stereo not given) | 13.9% |
| CCc1nnc2n1CCN(C(=O)c1cnc3ccccc3n1)C2 | 4.17% |
| O=C(c1ccccc1N1CCOCC1)N1CCCC(n2cccn2)C1 (stereo not given) | 2.7% |
| CSc1ccc(NC(=O)Nc2ccc3c(c2)N(S(C)(=O)=O)CC3)cc1 | -23.4% |
| OCC1CCCN1c1cc(NCCc2c[nH]c3ccccc23)ncn1 (stereo not given) | 0% |
| CC1CCN(C(CNC(=O)CCn2cccn2)c2cccs2)CC1 (stereo not given) | 13.3% |
| CSCC[C@H](N)C(=O)NCc1cc2n(n1)CCCN(C(=O)C1CCC1)C2 | 6.94% |
| COC(=O)c1ccc(N2CCN(C(=O)c3ccncc3)C(C)C2)cc1 (stereo not given) | 20.2% |
| Cc1cccnc1NCCNC(=O)[C@H]1CNC[C@@H](C(=O)N2CCCC2)C1 | 2.74% |

| SMILES | Percent Effect |
| --- | --- |
| Cc1ccccc1CNC(=O)Cc1c(C)nc2cc(=O)[nH]n2c1C | 13.2% |
| CC(Cn1ccnc1)NC(=O)C1(c2ccc(F)cc2)CC1 (stereo not given) | 17.7% |
| O=C1NC(c2ccccc2)=N[C@@]12CC[C@@H]1CN(Cc3ccco3)C[C@@H]12 | 5.33% |
| Cc1nc(CO[C@@H]2CN(Cc3cnn(C)c3)[C@@H]3COC[C@@H]32)cs1 | 13.7% |
| COCC(=O)N1CCC[C@]2(C(=O)N(C)C)CN(c3ccccn3)C[C@@H]2C1 | 5.33% |
| O=C(c1ccc(Br)o1)N1CCCC(n2cncn2)C1 (stereo not given) | -1.39% |
| CCCOc1ccc(NC(=O)NCCC(=O)N(C)C)cc1Cl | 13.7% |
| COCCNC(=O)C1(c2ccccc2C)CCOCC1 | 2.7% |
| O=C(CN1CCN(CC(O)C2CC2)CC1)NCc1ccc(F)cc1 (stereo not given) | 10.4% |
| Cc1cnn(CCNCc2nc(COc3ccc(F)cc3)no2)c1 | 2.63% |
| CN(C)C(=O)Cc1nc(CN2CCn3c(nnc3C3CC3)C2)cs1 | 16.2% |
| CC(C)c1ncc2c(n1)CN(Cc1nc(-c3cccs3)no1)CC2 | -10.8% |
| Cc1n[nH]cc1CNc1ccc2c(c1)N(C(=O)OC(C)(C)C)CCC2 | 7.79% |
| CCn1cc(N2Cc3nc(N)ncc3C2=O)cn1 | 12% |
| Cc1cccc(-c2ccc(C(=O)NCC(C)(C)C(N)=O)c(=O)[nH]2)c1 | 2.7% |
| CN(C)C(=O)CN1CCCC2(CCN(c3ccsc3)C2=O)C1 (stereo not given) | 10.7% |
| Cc1nc(N2CCCC2)ncc1-c1cc(O)nc(N2CCCC2)n1 | -1.33% |
| O=C(c1ccc(C2CCCO2)s1)N1CCS(=O)(=O)CC1 (stereo not given) | 18.9% |
| OC(CN1CCN(Cc2nnc(C3CC3)o2)CC1)c1ccccc1 (stereo not given) | 10.1% |
| CC(=O)c1cc(CC(=O)NCc2ccc(CN(C)C)cc2)cs1 | 8.11% |

These compounds were tested against AMP-activated protein kinase, AMPK (Homo sapiens) (UniProt P54646+O43741+P54619+Q9UGJ0+Q9Y478+Q13131+Q9UGI9) (assay: AMP-dependent Kinase enzyme assay. An in vitro enzyme assay that detects ADP turnover that is directly proportional to AMPK activity. This uses naive AMPK that is activated during the assay with MK-8722). Settings: 30 µM.
Format: functional
Parameters: scale not given: direction of the effect not stated beside the values

| SMILES | Percent Effect |
| --- | --- |
| COCCn1ccc(NC(=O)Nc2cccnc2)n1 | 3.19% |
| CCN(C(=O)CCCOc1ccccc1F)c1ccncc1 | -2.56% |
| O=C(NC1CC1)[C@@H]1CCO[C@@H]2CCN(C3CCOCC3)C[C@@H]21 | -0.255% |
| Cc1nc(C)n(CC2CCCN(c3ncnc4sccc34)C2)n1 (stereo not given) | -5.88% |
| Cc1nn(C)c(Cl)c1C1CCCN1C(=O)c1cc(Cl)c[nH]1 (stereo not given) | 0.443% |
| COc1c(C2CCCN2Cc2csc(C(C)C)n2)c(C)nn1C (stereo not given) | -4.6% |
| CNc1cncc(C2CCCN2Cc2ccccn2)n1 (stereo not given) | 3.64% |
| CC(=O)Nc1nc(C(=O)N2CCCC2Cn2cc(C)cn2)cs1 (stereo not given) | 1.53% |
| O=C(NCCN1CCCCCC1=O)c1ccn(-c2ccc(F)cc2)n1 | -9.65% |
| O=C(NCCCn1cccn1)N1CCCC1c1ccncc1 (stereo not given) | -0.283% |
| CC(C)c1nnc(NC(=O)NCc2ccnc(N(C)C)c2)s1 | 3.28% |
| CC(NC(=O)N(C)Cc1ccc(Cl)s1)c1ccccn1 (stereo not given) | 9.06% |
| CCc1nnc2n1CCN(C(=O)c1cnc3ccccc3n1)C2 | -7.62% |
| O=C(c1ccccc1N1CCOCC1)N1CCCC(n2cccn2)C1 (stereo not given) | -10.8% |
| CSc1ccc(NC(=O)Nc2ccc3c(c2)N(S(C)(=O)=O)CC3)cc1 | -4.52% |
| OCC1CCCN1c1cc(NCCc2c[nH]c3ccccc23)ncn1 (stereo not given) | 12.3% |
| CC1CCN(C(CNC(=O)CCn2cccn2)c2cccs2)CC1 (stereo not given) | -0.997% |
| CSCC[C@H](N)C(=O)NCc1cc2n(n1)CCCN(C(=O)C1CCC1)C2 | -3.76% |
| COC(=O)c1ccc(N2CCN(C(=O)c3ccncc3)C(C)C2)cc1 (stereo not given) | -9.5% |
| Cc1cccnc1NCCNC(=O)[C@H]1CNC[C@@H](C(=O)N2CCCC2)C1 | -3.43% |

| SMILES | Percent Effect |
| --- | --- |
| Cc1ccccc1CNC(=O)Cc1c(C)nc2cc(=O)[nH]n2c1C | -32.1% |
| CC(Cn1ccnc1)NC(=O)C1(c2ccc(F)cc2)CC1 (stereo not given) | -3.38% |
| O=C1NC(c2ccccc2)=N[C@@]12CC[C@@H]1CN(Cc3ccco3)C[C@@H]12 | 1.87% |
| Cc1nc(CO[C@@H]2CN(Cc3cnn(C)c3)[C@@H]3COC[C@@H]32)cs1 | 1.23% |
| COCC(=O)N1CCC[C@]2(C(=O)N(C)C)CN(c3ccccn3)C[C@@H]2C1 | -3.72% |
| O=C(c1ccc(Br)o1)N1CCCC(n2cncn2)C1 (stereo not given) | 0.96% |
| CCCOc1ccc(NC(=O)NCCC(=O)N(C)C)cc1Cl | -18.2% |
| COCCNC(=O)C1(c2ccccc2C)CCOCC1 | -2.99% |
| O=C(CN1CCN(CC(O)C2CC2)CC1)NCc1ccc(F)cc1 (stereo not given) | 6.87% |
| Cc1cnn(CCNCc2nc(COc3ccc(F)cc3)no2)c1 | 1.92% |
| CN(C)C(=O)Cc1nc(CN2CCn3c(nnc3C3CC3)C2)cs1 | 2.91% |
| CC(C)c1ncc2c(n1)CN(Cc1nc(-c3cccs3)no1)CC2 | -21.1% |
| Cc1n[nH]cc1CNc1ccc2c(c1)N(C(=O)OC(C)(C)C)CCC2 | -1.81% |
| CCn1cc(N2Cc3nc(N)ncc3C2=O)cn1 | -9.46% |
| Cc1cccc(-c2ccc(C(=O)NCC(C)(C)C(N)=O)c(=O)[nH]2)c1 | -7.65% |
| CN(C)C(=O)CN1CCCC2(CCN(c3ccsc3)C2=O)C1 (stereo not given) | 2.54% |
| Cc1nc(N2CCCC2)ncc1-c1cc(O)nc(N2CCCC2)n1 | 4.03% |
| O=C(c1ccc(C2CCCO2)s1)N1CCS(=O)(=O)CC1 (stereo not given) | -2.69% |
| OC(CN1CCN(Cc2nnc(C3CC3)o2)CC1)c1ccccc1 (stereo not given) | -8.23% |
| CC(=O)c1cc(CC(=O)NCc2ccc(CN(C)C)cc2)cs1 | -1.37% |
